40 compounds from PubChem BioAssay (NCI) can be followed below.

This is part of a sample that, as a whole, favours compounds with a hit. Of some 83,000 tested, about 20% had one in any assay.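 Results are percent growth after 48 hours of single-concentration exposure. 100 means growth as in untreated cells, lower positive values show inhibition; negative values down to -100 show cell death.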 Calls of active or inactive are those of the source. The calls were made as follows: active = growth percent below 10; inactive = the rest.

This assay deals with HOP-92 NSCLC. Kind of assay: NCI-60 one-dose screen, 48 h (100 = growth as untreated, 0 = no growth, -100 = all killed). To be noted: 10 µM unless noted.
Regarding `Fc1ccc(COc2ccc(Nc3ncnc4sc5c(c34)CCCC5)cc2)cc1`, the growth is 88.9% (inactive).
For the compound `COc1cc(C2Cc3ncccc3-c3[nH]c(=O)c4cccnc4c32)cc(OC)c1OC` (stereo not given), the growth was 67.5% (inactive).
On to `O=C(c1ccc(Cl)cc1Cl)N1c2ccccc2Sc2ccccc21`, for which the growth is 71.5% (inactive).
The result for `O=C(N/N=C/c1ccc([N+](=O)[O-])cc1)c1ccc2nc(-c3ccc(Cl)cc3)[nH]c2c1` reads 59.7% (inactive).
Turning to `O=C(NCc1ccccc1O)c1cccc2ccccc12`, the growth was -8.54% (active).
Under `CC1=C(C(=O)n2c3ccccc3c3ccccc32)C(c2cccc([N+](=O)[O-])c2)C(C(=O)n2c3ccccc3c3ccccc32)=C(C)N1` stands 93.8% (inactive).
On to `COc1ccc(/C=C/C(=O)c2ccc(NC(=O)CSc3nnc(-c4cc(-c5ccccc5)nc5ccccc45)n3-c3ccccc3)cc2)cc1`, for which the growth was 84.9% (inactive).
On to `Cn1cc(-c2nc(-c3c[nH]c4ccncc34)cs2)c2cc(Br)ccc21`, for which the growth was -91.9% (active).
Under `C#Cc1cccc(Oc2ccc(NC(=O)CCl)cc2)c1` stands 81.2% [8.25 µM] (inactive); under `CC1(C)CC[C@]2(C(=O)N3CCOCC3)CC[C@]3(C)C(=CC[C@@H]4[C@@]5(C)C/C(=C/c6ccncc6)C(=O)C(C)(C)[C@@H]5CC[C@]43C)[C@@H]2C1`, -6.7% (active).
For `CC(C)c1ccc(NC(=O)Nc2ccc(NC(=O)c3ccccc3N)cc2)cc1`, the growth is 74.2% (inactive).
As for `Cc1cc(C(=O)Nc2cc(Nc3ncccc3-c3ncnc4nc[nH]c34)ccc2F)cc(C(F)(F)F)c1`, the growth was -5.43% (active).
With `COc1cc2c3c(n(CCCCNCCCn4c5c(c6cc(OC)c(OC)cc6c4=O)C(=O)c4cc6c(cc4-5)OCO6)c(=O)c2cc1OC)-c1cc2c(cc1C3=O)OCO2`, the growth is 87% (inactive).
Regarding `CNC(=O)c1c(NC(=O)c2ccc(C(C)(C)C)cc2)sc2c(CN(C)C)c(O)ccc12`, the growth is 19% (inactive).
Under `CCCCn1sc(=O)n(Cc2ccc(CNC(=O)OCc3ccc4c(Cl)cc(Cl)c(O)c4n3)cc2)c1=O` stands 74.5% (inactive).
Under `O=C1Nc2ccc(F)cc2/C1=N/c1nnc(Sc2ccccc2)s1` stands 96.9% (inactive); under `N#Cc1c(N2CCOCC2)nc(=S)[nH]c1-c1ccccc1`, -7.41% (active); under `O=C(CSc1nnc2sc(Nc3cccc(Cl)c3)nn12)c1ccc(F)cc1`, 74.5% (inactive).
Under `C=C(CO)[C@@H]1CC[C@]2(COC3CCCCO3)CC[C@]3(C)[C@H](CC[C@@H]4[C@@]5(C)C=C(C=O)C(=O)C(C)(C)[C@@H]5CC[C@]43C)[C@@H]12` (stereo not given in full) stands -92.5% (active); under `COc1ccc(-c2cc(C(=O)N3N=C(c4ccc(N)cc4)CC3c3ccccc3)c3ccccc3n2)cc1` (stereo not given), 34.5% (inactive).
Regarding `COc1ccc(-c2cc(-c3cc(OC)c(OC)c(OC)c3)c(C#N)c(=O)n2CCCCCC(=O)NO)cc1`, the growth was 88.5% (inactive).
Under `Cn1ccnc1C(=O)/C=C/c1ccc(C(=O)Nc2ccc(F)cc2)cc1` stands 11.1% (inactive); under `C=C1C(=O)O[C@H]2[C@H]1CC/C(COC(=O)NCCCCCCCCNC(=O)OC/C1=C/CC[C@@]3(C)O[C@H]3[C@H]3OC(=O)C(=C)[C@@H]3CC1)=C\CC[C@@]1(C)O[C@@H]21`, -83.2% (active); under `C/C(C=O)=C\c1ccc2c(c1)OCO2`, 104% (inactive).
Under `COc1cccc(/C=C/C(=O)c2cc3c(N)c(C(=O)Nc4cccc(Cl)c4C)sc3nc2C)c1` stands 20.3% (inactive); under `COC(=O)/C=C1/SC(=Nc2cccc(Cl)c2)N(CCc2c[nH]c3ccc(O)cc23)C1=O`, 40.7% (inactive).
`CCC/C(=N\NC(N)=O)C(OC)OC`: the growth was 68.4% (inactive).
Under `COc1ccc2cc(Cn3cc[n+](Cc4ccc5ccccc5c4)c3)ccc2c1` stands -11.8% (active).
For `Cn1c(=O)c2c(c3ccccc31)OC(N)=C(C#N)C21C(=O)c2ccccc2C1=O`, the growth is 92.8% (inactive).
For `CN1CCN(c2ccc3c(c2)nc(NNC(=O)c2cnccn2)c2cccn23)CC1`, the growth is 65.5% (inactive).
For `Cc1cc(C)c(-c2c(O)c(Br)c(-c3c(C)cc(C)c(Br)c3C)c(O)c2Br)c(C)c1Br`, the growth is -3.74% (active).
Under `CCN(CC)S(=O)(=O)c1ccc(S(=O)(=O)N2CCC[C@@H](C(=O)N3CCN(C(=O)OC(C)(C)C)CC3)C2)cc1` stands 74.9% (inactive); under `O=C1/C=C/[C@@H](O)[C@@H]2C[C@@H](O)C[C@H]2/C=C/CCC[C@H](CCOCc2ccccc2)O1`, -16% (active); under `COc1ccc(C2=Nc3c/c(=C\c4c(O)[nH]c5cc(Cl)ccc45)ccc3=N2)cc1`, 77.9% (inactive).
`CCCCCCCCCCCCCCCCCCOc1ccccc1CC(=O)NCC[N+]1(C)CCOCC1`: the growth was -2.9% (active).
The result for `Cc1ccc(-c2cc(C(=O)N3N=C(c4ccc(N)cc4)CC3c3ccc(Cl)cc3)c3ccccc3n2)cc1` (stereo not given) reads 41.2% (inactive).
Under `O=C(CN1C(=O)/C(=C/c2ccco2)SC1=S)NCCc1c[nH]c2ccc(F)cc12` stands 102% (inactive).
For the compound `CCN(CC)CCN(CCN(CC)CC)c1ccccc1`, the growth is 67.3% (inactive).
Under `COc1cc(C(=O)C(=O)c2cc(OC)c(O)c(OC)c2)cc(OC)c1O` stands 91.7% (inactive); under `O=C(/C=C/c1ccc(Br)cc1)c1ccc(-n2cc(CN3CCN(c4cc5c(cc4F)c(=O)c(C(=O)O)cn5C4CC4)CC3)nn2)cc1`, 84.6% (inactive).
